# Source: PubChem BioAssay AID2685 (National Center for Advancing Translational Sciences (NCATS), 2010)
# The whole screen tested about 320,000 compounds, of which about 2,100 (0.66%) were called active. Not shown: some 53% with an inconclusive outcome. Calls come from the whole dose curve; as a rule, active = well fitted inhibition curve with a large enough effect in the signal ratio, with a control signal flat (not every such curve was filed as active); inconclusive = small, poorly fitted or top-dose-only effect, or effect the other way, or a change in a side signal; inactive = flat fitted curve, though single readings scatter; the % refers to the signal ratio. What follows is part of a selection rich in actives, with near analogues and random picks from the rest.
# Assay: qHTS Assay for Lipid Storage Modulators in Drosophila S3 Cells;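 for cell number change: cells counted by Cell Tracker Red CMTPX staining in the red channel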; for lipid storage change, negative = inhibition: % is set by controls: 0 for no effect and ±100 for the full control effect
# Settings: BODIPY lipid droplet fluorescence, 18-24 h, cells fed with added oleic acid; cell number change: measured here: cell count max response; series mostly up to 46.1 µM; lipid storage change, negative = inhibition: at the top concentration
# Outline: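 Drosophila S3 cells got compounds at several concentrations plus oleic acid (400 uM solution). Laser-scanning cytometry with 488 nm excitation read lipid droplets at 500-530 nm and cells at 575-640 nm. Percent activity was relative to 20 uM Triacsin C.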
# Potency is the fitted concentration of half-maximal effect.
SMILES,"lipid storage change, negative = inhibition",Potency,cell number change [%],outcome
COc1ccc(-c2cc(C(=O)N3CC4(C)CC3CC(C)(C)C4)no2)cc1OC (stereo not given),20.3% (inactive),,-3.22,
COc1ccccc1/C=C/C(=O)OCC(=O)c1cc(C)n(C)c1C,,1.3 µM (active),-22.1,
c1ccc(CCCN2CCOCC2)cc1,15.4% (inactive),,11.8,
CCOc1ccc2oc(C(=O)NC(C)(C)CC)c(C)c2c1,5.67% (inactive),,-22.3,
CC(=O)c1ccc(OC(C)C)c(CN2CCCCC2)c1,-11.4% (inactive),,-4.17,
Cc1sc2ncnc(SCC(=O)N3CCOCC3)c2c1C,11.6% (inactive),,-10.8,
COC(=O)C(NC(=O)c1ccc(F)cc1)(Nc1ncc(S(=O)(=O)c2ccc([N+](=O)[O-])cc2)s1)C(F)(F)F (stereo not given),5.96% (inactive),,0.5,
CC(C)(Cc1nc2ccccc2[nH]1)C(=O)O,,23.1 µM (active),-19.5,
Cc1nc2ncnn2c(C)c1CCC(=O)NC(C)CCc1ccco1 (stereo not given),-27.5% (inactive),,-25.3,
CCOc1ccc(S(=O)(=O)N2CCC(C(=O)N3CCc4ccccc4C3)CC2)cc1,,7.31 µM (active),-23.3,
CCN1C(=O)[C@H]2[C@@H](c3ccc(-c4ccccc4)cc3)N3CCCC[C@@]3(C(=O)OC)[C@H]2C1=O,13.3% (inactive),,,
Cc1cccn2c(=O)c3cc(C(=O)NCCCN4CCOCC4)n(C)c3nc12,21.1% (inactive),,,
O=C(c1ccc(-n2cncn2)c([N+](=O)[O-])c1)N1CCN(c2cccc(Cl)c2)CC1,-19.8% (inactive),,25.4,
CN(c1ccccc1)S(=O)(=O)c1cccc(NC(=O)c2ccncc2)c1,-23.7% (inactive),,0.47,
COc1ccc(N=Nc2ccc3ccccc3c2)c(O)c1,,4.11 µM (active),-14.1,
Cc1cc(C)c(S(=O)(=O)/N=C2\C=C(Nc3ccc(C(=O)O)cc3)C(=O)c3ccccc32)c(C)c1,,0.92 µM (active),11.7,
Cc1nnsc1C(=O)N1CCN(c2ccc(F)cc2)CC1,-2.21% (inactive),,6.97,
CC1CCCCC1NC(=O)CN1C(=O)COc2ccccc21 (stereo not given),-14.8% (inactive),,-0.697,
O=C1NC2(Nc3ccccc31)C(=O)Nc1ccc(Br)cc12 (stereo not given),-0.023% (inactive),,-0.207,
COc1ccccc1CNC(=O)c1ccc(C)s1,7.86% (inactive),,2.24,

SMILES,"lipid storage change, negative = inhibition",Potency,cell number change [%],outcome
Cc1cccc(C)c1NC(=O)CN(C)C(=O)/C=C/c1cccs1,,,-17,inactive
CC(C)OC(=O)CSc1nc2c(cc1C#N)CCCCC2,-3.11% (inactive),,,
Cc1ccccc1COC(=O)c1nn(-c2ccccc2)nc1N,-1.71% (inactive),,3.63,
Cc1ccc(CSc2nnc([C@@H]3CCCN3C(=O)OC(C)(C)C)o2)cc1,3.95% (inactive),,17.7,
O=C(NCCS(=O)(=O)c1ccc(Br)cc1)c1ccccc1,-10.3% (inactive),,14,
COc1ccc(C2=NS(=O)(=O)N(C)C(C(=O)Nc3cc(C)ccc3O)=C2)cc1OC,4.1% (inactive),,4.03,
COc1ccc(NC(=O)CCS(=O)(=O)c2ccc(Cl)cc2)cc1,,,,inactive
OCCN(Cc1ccccc1)Cc1cccc(F)c1,4.72% (inactive),,-7.51,
COC(=O)C(NC(=O)c1ccccc1Cl)(Nc1ncc(S(=O)(=O)c2ccc([N+](=O)[O-])cc2)s1)C(F)(F)F (stereo not given),,20.6 µM (active),9.68,
CN(CC(=O)Nc1ccc(Cl)cc1)CC(=O)Nc1ccc(C(N)=O)cc1,0.257% (inactive),,-11,
CCOC(=O)[C@H]1[C@H]2COc3cc(OC)ccc3[C@@H]2N2C(=O)c3cc(F)c(F)cc3NC(=O)[C@@]12C,,6.51 µM (active),-3.7,
O=C(Nc1ccc(C2CC2(Cl)Cl)cc1)c1ccccc1Br (stereo not given),20.5% (inactive),,13.5,
CC1(C)CC(=O)C=C(Nc2ccc(S(N)(=O)=O)cc2)C1,,,5.75,inactive
Cc1cccc(NCc2ccc(Br)cc2)n1,6.89% (inactive),,-13.5,
Cc1ccc(Cn2c(CN3CCOCC3)nc3c2c(=O)n(C)c(=O)n3C)cc1,2.04% (inactive),,6.6,
Cc1ccccc1Nc1nccc(N(C)C)c1C#N,-15.1% (inactive),,-17.6,
Cc1cc(NC(=O)c2cc([N+](=O)[O-])cc([N+](=O)[O-])c2)no1,-20.4% (inactive),,2.37,
COCCn1c(=O)[nH]c2cc(C(=O)NC(C)C)ccc2c1=O,9.58% (inactive),,2.66,
COc1cc(CO)cc(Br)c1OCc1cccnc1,,,-5.87,inactive
Cc1cccc(N(C)S(=O)(=O)c2cc3c(cc2C)n(C)c(=O)c(=O)n3C)c1,,13 µM (active),-12.7,

SMILES,"lipid storage change, negative = inhibition",Potency,cell number change [%],outcome
NC(=O)C1=C[C@@H](c2coc3ccccc3c2=O)C[C@@H](OCc2ccc(CO)cc2)O1,12.2% (inactive),,16,
CCCCNC(=O)CCn1c(=O)c2cccn2c2ccc(F)cc21,-5.76% (inactive),,-8.11,
COc1ccc(NC(=O)N2Cc3ccccc3CC2C(=O)NC(C)(C)C)cc1 (stereo not given),-2.72% (inactive),,-0.759,
CCOC(=O)c1c(NC(=O)COC(=O)Cn2c(C(F)(F)F)nc3ccccc32)sc(C)c1C,0.975% (inactive),,2.48,
N#Cc1ccsc1NC(=O)CN(Cc1ccccc1)Cc1ccccc1,10.3% (inactive),,-9.01,
CCN(C(=O)CCN1C(=O)/C(=C/c2ccccc2)SC1=S)C1CCS(=O)(=O)C1 (stereo not given),,18.4 µM (active),-2.83,
Cc1ccc(N(CC(O)CN(C)C)S(=O)(=O)c2ccccc2)cc1 (stereo not given),,5.17 µM (active),1.33,
CC(CCc1ccccc1)NC(=O)CN1CCN(c2ccc(O)cc2)CC1 (stereo not given),-11.9% (inactive),,0.962,
O=C(O)/C=C/C(=O)NC1CCC(CC2CCC(NC(=O)/C=C/C(=O)O)CC2)CC1 (stereo not given),5.98% (inactive),,16.5,
CC(C)NC(=O)CN(C)S(=O)(=O)c1ccc(F)cc1,-5.26% (inactive),,0.117,
CC1=NN(C(N)=S)C(=O)C1N=Nc1ccc(S(N)(=O)=O)cc1 (stereo not given),-1.77% (inactive),,3.52,
CC(C)(C)c1cc(C(=O)CCN2CCOCC2)cc(C(C)(C)C)c1O,,29.1 µM (active),-17.7,
COc1ccc(NC(=O)CC2C(=O)NCCN2C(=O)Nc2ccc(C(F)(F)F)cc2)cc1 (stereo not given),0.561% (inactive),,12.2,
CC(C)N(Cc1ccccc1)S(=O)(=O)c1cccs1,,,,inactive
Cc1ccc(O)c(NC(=O)C2=CC(c3cccs3)=NS(=O)(=O)N2C)c1,-11.7% (inactive),,-6.05,
COc1ccc(-n2ncc(C(C)NS(=O)(=O)c3cc(F)ccc3C)c2C)cc1 (stereo not given),,9.2 µM (active),-20.2,
COc1ccc(CNc2nc(S(=O)(=O)c3ccccc3)c(Cl)s2)cc1OC,-3.6% (inactive),,-10.4,
CC(C)C(=O)Nc1nc(-c2ccc(S(=O)(=O)N3CCOCC3)cc2)cs1,,5.17 µM (active),-31.7,
O=C(N/C(=C/c1cccnc1)C(=O)N1CCOCC1)c1ccco1,,,0.681,inactive
CCc1cc(=O)oc2c(C)c(OC(C)C(=O)N3CC[C@@]4(O)CCCC[C@H]4C3)ccc12 (stereo not given in full),,,14.6,inactive
